Among all 1,300 compounds or so, about 750 (58%) were called active. This is one part of the list. Unmarked numbers belong to inactive results.

Usually inhibition stands for the relative decrease from the control value, in per cent.

This assay deals with Sulfhydryl oxidase 1 (Homo sapiens) (UniProt O00391). Kind of assay: inhibition of human sulfhydryl oxidase QSOX1 – biochemical, ROS-Glo H2O2 luminescence, HTS, primary screen (AID 1347418). The settings on record: recombinant QSOX1, ROS-Glo H2O2 luminescence; at 12.5 µM; stronger effect = higher value; active = any value above zero.
Sulfhydryl oxidase 1 (Homo sapiens), sequence (O00391 whole entry, looked up): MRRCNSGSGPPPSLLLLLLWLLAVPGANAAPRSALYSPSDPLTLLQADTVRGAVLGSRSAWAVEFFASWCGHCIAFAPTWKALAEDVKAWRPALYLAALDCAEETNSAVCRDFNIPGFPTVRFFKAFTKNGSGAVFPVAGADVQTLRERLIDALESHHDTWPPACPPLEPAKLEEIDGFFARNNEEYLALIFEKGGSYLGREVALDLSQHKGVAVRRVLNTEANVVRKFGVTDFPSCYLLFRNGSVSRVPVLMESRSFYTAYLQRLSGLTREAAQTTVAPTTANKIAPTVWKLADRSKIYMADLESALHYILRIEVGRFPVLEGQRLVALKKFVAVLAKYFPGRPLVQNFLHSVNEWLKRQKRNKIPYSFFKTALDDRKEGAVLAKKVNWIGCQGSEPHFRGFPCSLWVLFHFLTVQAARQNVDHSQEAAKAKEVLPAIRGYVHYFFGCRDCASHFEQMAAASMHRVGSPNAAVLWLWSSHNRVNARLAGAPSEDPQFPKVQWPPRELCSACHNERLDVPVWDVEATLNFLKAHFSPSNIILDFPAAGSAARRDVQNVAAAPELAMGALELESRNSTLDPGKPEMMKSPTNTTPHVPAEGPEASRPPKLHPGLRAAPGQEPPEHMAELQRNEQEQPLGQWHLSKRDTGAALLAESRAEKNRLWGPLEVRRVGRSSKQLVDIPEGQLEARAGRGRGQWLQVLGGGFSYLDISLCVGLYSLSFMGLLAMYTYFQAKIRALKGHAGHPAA
`Nc1nnc(-c2cccc(Cl)c2Cl)c(N)n1`: the inhibition was -3.6%.

On to `CC(N)(C(=O)O)c1ccc(C(=O)O)cc1` (centres undefined), for which the inhibition was -3.7%.

With `Cn1cnc([N+](=O)[O-])c1Sc1ncnc2nc[nH]c12`, the inhibition is 0.2% (active).

Consider `O=c1ccc2ccc(O)c(O)c2o1`, for which the inhibition was 31.6% (active).

On to `O=C(Nc1ccc([N+](=O)[O-])cc1Cl)c1cc(Cl)ccc1O`, for which the inhibition is 8% (active).

Turning to `NC(N)=NCc1cccc(I)c1`, the inhibition is 3.9% (active).

`Cc1cccc(-c2[nH]c(C(C)(C)C)nc2-c2ccc3nccnc3c2)n1`: the inhibition is 6% (active).

As for `COc1ccc(/C=C2\COc3ccc(C)cc3C2=O)cc1O`, the inhibition is -1.7%.

As to `NC(N)=NC(N)=Nc1ccccc1`, the inhibition was -4.7%.

For the compound `O=Nc1ccc2oc(=O)ccc2c1`, the inhibition was 16.8% (active).

As to `COC(=O)[C@@H]1[C@H]2C[C@H]3c4[nH]c5ccccc5c4CCN3C[C@@H]2CC[C@@H]1O`, the inhibition was 1.4% (active).

`O=c1c(-c2ccc(O)cc2)coc2cc(O)cc(O)c12`: the inhibition is -5.9%.

In the case of `Oc1ccc(/C=C/c2ccc(/C=C/c3ccc(O)cc3)c(Br)c2)cc1`, the inhibition was 1% (active).

Take `C=C(C)C1CC=C(C(=O)O)CC1` (centres undefined): the inhibition was -1.3%.

With `CC1=C(CC(=O)O)c2cc(F)ccc2/C1=C\c1ccc(S(C)=O)cc1` (centres undefined), the inhibition was -0.4%.

Take `O=C(O)CCCC[C@@H]1CCSS1`: the inhibition was -2.4%.

Turning to `Nc1ccc(N2C(=O)c3ccccc3C2=O)c(Cl)c1`, the inhibition is 10.7% (active).

`N[C@@H](CCC(=O)N[C@H](CSN=O)C(=O)NCC(=O)O)C(=O)O`: the inhibition was -4.8%.

As to `Nc1ncnc2nc(-c3ccc(N4CCOCC4)nc3)cc(-c3cccc(Br)c3)c12`, the inhibition was 10% (active).

Regarding `CCCCCCCCCCC/C=C\C(C)(C)/C=C\CCCC(=O)O`, the inhibition was 9.1% (active).

As for `Clc1ccc2c(c1)N=C(N1CCNCC1)c1ccccc1N2`, the inhibition is 23.2% (active).

As to `CC(C)NCC(O)COc1cccc2ccccc12` (centres undefined), the inhibition was -1.6%.

As to `COc1cc(Cc2cnc(N)nc2N)cc(OC)c1OC`, the inhibition is 0.5% (active).

As for `COc1cc2c(c(OC)c1OC)-c1ccc(OC)c(=O)cc1[C@@H](NC(C)=O)CC2`, the inhibition is 1.3% (active).

Consider `CCN(CC)CCNC(=O)c1ccc(N)cc1`, for which the inhibition was -7.4%.

In the case of `c1ccc([C@H]2CN3CCSC3=N2)cc1`, the inhibition is -2.6%.

With `COCc1nc2c([nH]1)c(=O)n(C)c(=O)n2CC(C)C`, the inhibition is -1.5%.

Regarding `Nc1nc2c(cnn2CCc2ccccc2)c2nc(-c3ccco3)nn12`, the inhibition was 1.8% (active).

For the compound `CCCCCN(C)CCC(O)(P(=O)(O)O)P(=O)(O)O`, the inhibition was 0.6% (active).

Consider `NCC1OC(O[C@@H]2[C@H](O)C(OC3C(O)C(N)CC(N)C3OC3OC(CO)C(O)C(O)C3N)O[C@@H]2CO)C(N)C(O)C1O` (some centres undefined), for which the inhibition was -3.5%.

As for `CCOC(=O)c1ncn2c1CN(C)C(=O)c1cc(F)ccc1-2`, the inhibition is 0.3% (active).

On to `N=c1nc(N2CCCCC2)cc(N)n1O`, for which the inhibition was 1% (active).

With `CC(C)C[C@H]1C(=O)N2CCC[C@H]2[C@]2(O)O[C@](NC(=O)[C@@H]3C=C4c5cccc6[nH]c(Br)c(c56)C[C@H]4N(C)C3)(C(C)C)C(=O)N12`, the inhibition was 4% (active).

For `NC(=NCc1ccccc1)NC(=O)c1nc(Cl)c(N)nc1N`, the inhibition is 4.4% (active).

For `CC(C)[C@@H]1CC[C@@H](C)C[C@@H]1P(=O)(c1ccccc1)c1ccccc1`, the inhibition is 2.9% (active).

In the case of `CCCCC/C=C\CC(O)/C=C/c1cccc(CC(O)CCCCO)n1` (centres undefined), the inhibition is -0.7%.

As to `CN1CCc2cc(O)c(O)cc2C(c2ccccc2)C1` (centres undefined), the inhibition was 14.7% (active).

Turning to `CC/C(=C(\c1ccccc1)c1ccc(OCCN(C)C)cc1)c1ccccc1`, the inhibition was 2.2% (active).

In the case of `Cn1c(=O)c2[nH]c(-c3ccccc3)nc2n(C)c1=O`, the inhibition is -2.7%.

For the compound `NC(N)=Nc1nc(CSCC/C(N)=N/S(N)(=O)=O)cs1`, the inhibition is 0.1% (active).

For `NC(N)=NCCCCN=C(N)N`, the inhibition was 7.2% (active).

As for `O=C(O)C1CCNCC1`, the inhibition is -2.2%.

With `CCN1CCCC1CNC(=O)c1cc(S(N)(=O)=O)ccc1OC` (centres undefined), the inhibition was 3.2% (active).

Turning to `CC(C)NC[C@H](O)COc1ccc(CC(N)=O)cc1`, the inhibition is 5.2% (active).

In the case of `N#CC(C#N)=C(N)/C(C#N)=C/c1ccc(O)cc1`, the inhibition was 11.6% (active).

Regarding `N=C(N)SCCc1cnc[nH]1`, the inhibition was 2.7% (active).

Turning to `Nc1ncnc2c1nc(Sc1ccc(Cl)cc1)n2C1OC2COP(=O)(O)O[C@@H]2[C@@H]1O` (some centres undefined), the inhibition is 1.8% (active).

On to `O=C1c2c(O)cc(O)cc2OC(c2ccc(O)c(O)c2)C1O` (centres undefined), for which the inhibition was 9.8% (active).

`CN1[C@@H](CC(=O)c2ccccc2)CCC[C@H]1C[C@H](O)c1ccccc1`: the inhibition is 4.3% (active).

Take `O=C(c1ccccc1)c1ccc2n1CCC2C(=O)O` (centres undefined): the inhibition is -5%.

Regarding `O=C1NCN(c2ccccc2)C12CCN(CCCC(c1ccc(F)cc1)c1ccc(F)cc1)CC2`, the inhibition is -2.5%.

Regarding `COc1ccc(CCN(C)CCCC(C#N)(c2ccc(OC)c(OC)c2)C(C)C)cc1OC` (centres undefined), the inhibition was -2.4%.

`CC(C)NC[C@H](O)c1ccc(O)c(O)c1`: the inhibition is 1.4% (active).

Regarding `CCc1c(C(=O)NCCc2ccc(N3CCCCC3)cc2)[nH]c2ccc(Cl)cc12`, the inhibition is 1.2% (active).

Turning to `N[C@@H](Cc1cnc[nH]1)C(=O)O`, the inhibition was 1.5% (active).

As for `c1ccc(C(NCc2cccnc2)(c2ccccc2)c2ccccc2)cc1`, the inhibition is -3.5%.

In the case of `C#CC(N)CCC(=O)O` (centres undefined), the inhibition was 5.9% (active).

On to `Cc1ccc(S(=O)(=O)/C=C/C#N)cc1`, for which the inhibition was 0.7% (active).

Take `Fc1ccc(CN(C2=NCCN2)c2c(Cl)cccc2Cl)cc1`: the inhibition is 1.1% (active).

In the case of `CC(=O)N[C@@H](CS)C(=O)O`, the inhibition was 1.8% (active).

As to `C[C@H](CS)C(=O)N1CCC[C@H]1C(=O)O`, the inhibition was 0.1% (active).

Regarding `CN(C)c1nc(N)c(C(=O)N=C(N)N)nc1Cl`, the inhibition was 0.7% (active).

`CO/N=C(\C(=O)N[C@@H]1C(=O)N2C(C(=O)O)=C(CSc3nc(=O)c(O)nn3C)CSC12)c1csc(N)n1` (some centres undefined): the inhibition is -1.9%.

Take `CN1CCN(CC(=O)N2c3ccccc3C(=O)Nc3cccnc32)CC1`: the inhibition was -2.7%.

Regarding `CN1CCN(C2Cc3ccccc3Sc3ccc(Cl)cc32)CC1` (centres undefined), the inhibition is -2.3%.

For the compound `NNc1nncc2ccccc12`, the inhibition is 26.1% (active).

In the case of `O=c1cc(-c2ccccc2)[nH]c2nc(Cl)ccc12`, the inhibition is -0.2%.

Consider `Cc1c(OCC(F)(F)F)ccnc1CS(=O)c1nc2ccccc2[nH]1` (centres undefined), for which the inhibition is -0.2%.

As to `COc1cc2c(cc1O)CC[C@@H]1[C@@H]2CC[C@]2(C)[C@@H](O)CC[C@@H]12`, the inhibition is 36% (active).

Take `CC(C)NC[C@H](O)COc1cccc2[nH]ccc12`: the inhibition is -0.8%.

As to `CNC(=O)c1cc2c(cn1)[nH]c1ccccc12`, the inhibition is -3.2%.

In the case of `C[C@H](Cc1ccccc1)Nc1ncnc2c1ncn2[C@@H]1O[C@H](CO)[C@H](O)C1O` (some centres undefined), the inhibition is 1.4% (active).

For `NCCC1CCCC(CCN)N1` (centres undefined), the inhibition was -5.7%.

For `O=C(O)CN(CCOCCOCCN(CC(=O)O)CC(=O)O)CC(=O)O`, the inhibition is -5.4%.

As to `CN1C[C@H](C(=O)N[C@]2(C)O[C@@]3(O)[C@@H]4CCCN4C(=O)[C@H](Cc4ccccc4)N3C2=O)C[C@@H]2c3cccc4[nH]cc(c34)C[C@H]21`, the inhibition is 10% (active).

As for `NS(=O)(=O)c1cc2c(cc1Cl)NC(C1CC3C=CC1C3)NS2(=O)=O` (centres undefined), the inhibition was -0.4%.

With `CCCCOc1cc(CC2CNC(=O)N2)ccc1OC` (centres undefined), the inhibition was -0.2%.

For `CC1COc2c(N3CCN(C)CC3)c(F)cc3c(=O)c(C(=O)O)cn1c23` (centres undefined), the inhibition was -1.5%.

Consider `C=C[C@H]1CN2CC[C@@H]1C[C@H]2[C@@H](O)c1ccnc2ccc(OC)cc12`, for which the inhibition is -3%.

Consider `CC(=O)[C@H]1CC[C@H]2[C@@H]3CCC4=CC(=O)CC[C@]4(C)[C@H]3CC[C@]12C`, for which the inhibition was -0.5%.

`Cc1cc(C(C)(C)C)cc(C)c1CC1=NCCN1`: the inhibition was 3.9% (active).

On to `C=CCn1c(=O)c2c(nc(-c3ccc(S(=O)(=O)O)cc3)n2C)n(C)c1=O`, for which the inhibition is -0.9%.

Regarding `CN(C)C(N)=NCCC[C@H](N)C(=O)O`, the inhibition was 0.3% (active).

On to `CN(C)CCOC(C)(c1ccccc1)c1ccccn1` (centres undefined), for which the inhibition was -2.5%.

With `CC(C)NCC(O)c1cc(O)cc(O)c1` (centres undefined), the inhibition is -2.6%.

Regarding `CCCn1c(=O)c2[nH]c(C3CCCC3)nc2n(CCC)c1=O`, the inhibition is 2.3% (active).

`NC12CC3CC(CC(C3)C1)C2`: the inhibition is -0.1%.

`O=C(CCCN1CCC(O)(c2cccc(C(F)(F)F)c2)CC1)c1ccc(F)cc1`: the inhibition was -4.6%.

With `CC1(C)C(=O)N(CCN2CCC(C(=O)c3ccc(F)cc3)CC2)c2ccccc21`, the inhibition is -1.4%.

With `CCOC(=O)C1=C(C)NC(C)=C(C(=O)OCC)C1c1c(F)c(F)c(F)c(F)c1F`, the inhibition was -3.2%.

Take `CCCC1O[C@@H]2C[C@H]3[C@@H]4CCC5=CC(=O)C=C[C@]5(C)[C@H]4[C@@H](O)C[C@]3(C)[C@]2(C(=O)CO)O1` (some centres undefined): the inhibition is -0.8%.

With `COc1cccc(-c2cc(=O)c3ccccc3o2)c1N`, the inhibition was 0.9% (active).

For the compound `N=C(N)SCCN`, the inhibition was 6.4% (active).

`Nc1nc(OCc2ccccc2)c2[nH]cnc2n1`: the inhibition was 2% (active).

For `CC1CC2C3CCC4=CC(=O)C=C[C@]4(C)[C@@]3(F)[C@@H](O)C[C@]2(C)[C@@]1(O)C(=O)CO` (some centres undefined), the inhibition is 2.3% (active).

As for `CC1CNCCN1S(=O)(=O)c1cccc2cnccc12` (centres undefined), the inhibition was 10.4% (active).

Consider `CC(C)ON([C@@H](C(=O)NO)C(C)C)S(=O)(=O)c1ccc(-c2ccccc2)cc1`, for which the inhibition is 8.9% (active).

Consider `CN/C(=C\[N+](=O)[O-])NCCSCc1ccc(CN(C)C)o1`, for which the inhibition was -12.3%.

Take `CCCCNc1cc(C(=O)O)cc(S(N)(=O)=O)c1Oc1ccccc1`: the inhibition is -3.4%.
